Assay [1] in a line: qHTS assay to identify small molecule agonists of the sonic hedgehog signaling (Shh) pathway (AID 1259368). Further: nearly all actives have a fitted effect of over 15% in size. Further: potency means the concentration at half of the fitted maximal effect.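 On activity change: NIH/3T3-derived 3T3Gli1-Luc cells carrying a stable Gli1-driven firefly luciferase reporter; series mostly up to about 92 µM.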 An outline of the steps: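 Stable NIH/3T3 Gli1-Luc reporter clone; 24 hr cpd exposure after a 4 hr settling period; luminescence endpoint.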
Assay [2] in a line: qHTS assay to identify small molecule antagonists of the sonic hedgehog signaling (Shh) pathway (AID 1259369). Further: nearly all actives have a fitted effect of over 45% in size. Further: potency means the concentration at half of the fitted maximal effect. An outline of the steps:
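Gli1 transcriptional reporter (firefly Luc) in NIH/3T3 background, conditioned-medium activated. 24hr exposure, luminescence endpoint.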

Assay [3] deals with Estrogen receptor beta (Homo sapiens) (UniProt Q92731). The assay can be described thus: qHTS assay to identify small molecule agonists of the estrogen receptor beta (ER-beta) signaling pathway (AID 1259377; active means well fitted activation curve with a large enough effect in the signal ratio in the repeat runs, not every such curve was filed as active; the % refers to the signal ratio). Summed up: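 A UAS-controlled beta-lactamase reporter in ER-beta-UAS-bla HEK293T cells reports receptor activation. Compounds act for 16 hr at 37C in 2% charcoal-stripped serum, and a FRET substrate is read by fluorescence after 2 hours.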
Chain of Estrogen receptor beta (Homo sapiens) (Q92731 whole entry, looked up): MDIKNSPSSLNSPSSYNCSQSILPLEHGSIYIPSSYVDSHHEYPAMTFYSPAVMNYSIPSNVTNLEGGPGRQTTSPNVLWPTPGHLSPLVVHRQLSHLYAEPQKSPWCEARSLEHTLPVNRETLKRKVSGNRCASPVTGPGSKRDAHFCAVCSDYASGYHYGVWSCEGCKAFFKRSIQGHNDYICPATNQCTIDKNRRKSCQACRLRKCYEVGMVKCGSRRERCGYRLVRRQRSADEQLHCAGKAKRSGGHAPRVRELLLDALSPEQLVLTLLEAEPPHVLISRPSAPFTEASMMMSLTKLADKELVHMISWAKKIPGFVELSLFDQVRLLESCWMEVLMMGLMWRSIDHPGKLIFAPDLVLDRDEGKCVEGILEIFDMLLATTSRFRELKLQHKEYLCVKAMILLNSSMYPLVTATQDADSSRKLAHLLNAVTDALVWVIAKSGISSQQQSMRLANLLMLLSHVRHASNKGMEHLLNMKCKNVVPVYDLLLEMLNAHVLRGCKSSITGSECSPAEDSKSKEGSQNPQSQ
On the technique in general: qHTS replaces the single test concentration by a dilution series.

For assay [4] the target is unchanged. The assay can be described thus: qHTS assay to identify small molecule antagonists of the estrogen receptor beta (ER-beta) signaling pathway (AID 1259378; active means well fitted inhibition curve with a large enough effect in the signal ratio in the repeat runs, not every such curve was filed as active; the % refers to the signal ratio; further: potency means the concentration at half of the fitted maximal effect). An outline of the steps: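 Antagonist mode: compounds added to beta-lactamase reporter HEK293T ER-beta-UAS cells stimulated with E2 (1nM final), 16 hr at 37C. LiveBLAzer B/G FRET substrate, 2 hours room temperature, fluorescence read-out.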

Assay [5] can be described thus: qHTS assay to identify small molecule agonists of the androgen receptor (AR) signaling pathway in the presence of an antagonist - cell viability counter screen (AID 1259379; active means well fitted curve in the direction sought with a large enough effect in the repeat runs; an effect the other way counts as inactive or inconclusive; further: nearly all actives have a fitted effect of over 25% in size; further: potency means the concentration at half of the fitted maximal effect;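 on activity change, negative = cytotoxicity: MDA-kb2 human breast cancer cells carrying an MMTV luciferase reporter; series mostly up to about 92 µM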). An outline of the steps:
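Counter screen for cell viability run in parallel with the AR agonist-mode luciferase assay. MDA-kb2 cells were co-treated with nilutamide (3.0uM final) and compounds, then incubated 16 hr at 37C, and CellTiter-Fluor fluorescence was measured.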

Assay [6] addresses Androgen receptor (Homo sapiens) (UniProt P10275). In words: qHTS assay to identify small molecule agonists of the androgen receptor (AR) signaling pathway in the presence of an antagonist (AID 1259381). Further: nearly all actives have a fitted effect of over 15% in size. An outline of the steps: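 AR antagonist background: nilutamide 3.0uM final. Cell line: MDA-kb2, MMTV-driven luciferase, responsive to both AR and GR. Exposure 16hr, 37C, no CO2; ONE-Glo luminescence.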

A short description of assay [7]: qHTS assay to identify small molecule antagonists of the estrogen receptor beta (ER-beta) signaling pathway - cell viability counter screen (AID 1259382; active means well fitted curve in the direction sought with a large enough effect in the repeat runs; an effect the other way counts as inactive or inconclusive; further: nearly all actives have a fitted effect of over 55% in size; further: potency means the concentration at half of the fitted maximal effect;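 on activity change, negative = cytotoxicity: HEK293T cells carrying ER-beta-UAS-bla reporter stimulated with estradiol; series mostly up to about 92 µM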). An outline of the steps:
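HEK293T ER-beta-UAS-bla, 2% charcoal-stripped FBS; compounds + 1nM E2 16 hr 37C; CellTiter-Glo luminescence, 30 min RT.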

In assay [8] the target is Estrogen receptor (Homo sapiens) (UniProt P03372). In words: qHTS assay to identify small molecule agonists of the estrogen receptor alpha (ER-alpha) signaling pathway in the presence of an antagonist (AID 1259383). Further: nearly all actives have a fitted effect of over 15% in size. Further: potency means the concentration at half of the fitted maximal effect. On activation: top concentration of the series differs between compounds. Summed up:
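ER-alpha agonism measured under antagonist challenge: 10.0nM ICI-182,780 (final) plus compound, 15 concentrations, 22hr, VM7Luc4E2 ERE-luciferase cells. Read by luminescence.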

A short description of assay [9]: qHTS assay to identify small molecule agonists or antagonists of the thyroid stimulating hormone receptor (TSHR) signaling pathway - wild type cell line counter screen (AID 1259384). An outline of the steps:
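Counter screen in untransfected Hek293: compounds (15-point titration, triplicate) plus phosphodiesterase inhibitor Ro20-1724 added after 18 h plating; 30 min RT. Intracellular cAMP via competitive d2/cryptate immunoassay, 1 h incubation.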

Assay [10] in a line: qHTS assay to identify small molecule agonists of the estrogen receptor beta (ER-beta) signaling pathway - cell viability counter screen (AID 1259380; active means well fitted curve in the direction sought with a large enough effect in the repeat runs; an effect the other way counts as inactive or inconclusive; further: nearly all actives have a fitted effect of over 30% in size; further: potency means the concentration at half of the fitted maximal effect). An outline of the steps: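 In this qHTS counter screen, HEK293T cells carrying an ER-beta/UAS beta-lactamase reporter, grown in 2% charcoal-stripped FBS, received compound for 16 hr; ATP-based CellTiter-Glo luminescence was then read after 30 min at room temperature.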

A number with no mark means an inactive call. Records with an inconclusive call do not appear. The source made the active and inactive calls. Unless noted, the call rests on the fitted dose curve.
On the % scale 0 is the no-effect control and ±100 the full control effect.

Chain of Androgen receptor (Homo sapiens) (P10275 whole entry, looked up): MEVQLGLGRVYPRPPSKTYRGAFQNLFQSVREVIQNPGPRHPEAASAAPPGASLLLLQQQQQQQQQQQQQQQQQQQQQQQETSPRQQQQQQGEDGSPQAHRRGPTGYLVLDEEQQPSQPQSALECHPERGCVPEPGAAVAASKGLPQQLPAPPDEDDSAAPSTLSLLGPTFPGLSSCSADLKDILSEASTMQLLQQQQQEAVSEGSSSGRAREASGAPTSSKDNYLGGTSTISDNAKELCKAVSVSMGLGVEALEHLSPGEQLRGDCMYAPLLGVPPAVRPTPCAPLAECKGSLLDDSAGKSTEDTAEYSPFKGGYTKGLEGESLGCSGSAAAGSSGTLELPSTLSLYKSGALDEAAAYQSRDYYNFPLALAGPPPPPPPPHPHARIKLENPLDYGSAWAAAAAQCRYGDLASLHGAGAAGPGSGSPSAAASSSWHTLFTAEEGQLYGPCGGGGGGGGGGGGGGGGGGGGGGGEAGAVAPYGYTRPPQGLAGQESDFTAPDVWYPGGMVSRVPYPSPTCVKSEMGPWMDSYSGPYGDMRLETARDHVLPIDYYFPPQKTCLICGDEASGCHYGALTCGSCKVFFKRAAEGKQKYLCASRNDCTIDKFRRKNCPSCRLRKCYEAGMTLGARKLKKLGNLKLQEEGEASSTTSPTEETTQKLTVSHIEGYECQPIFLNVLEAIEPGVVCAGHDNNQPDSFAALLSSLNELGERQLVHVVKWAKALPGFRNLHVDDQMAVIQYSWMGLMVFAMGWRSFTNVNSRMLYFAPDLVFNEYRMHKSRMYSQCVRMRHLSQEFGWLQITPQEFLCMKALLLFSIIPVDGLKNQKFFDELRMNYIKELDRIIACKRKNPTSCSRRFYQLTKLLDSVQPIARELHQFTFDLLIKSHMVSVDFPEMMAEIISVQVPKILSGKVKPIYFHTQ
Chain of Estrogen receptor (Homo sapiens) (P03372 whole entry, looked up): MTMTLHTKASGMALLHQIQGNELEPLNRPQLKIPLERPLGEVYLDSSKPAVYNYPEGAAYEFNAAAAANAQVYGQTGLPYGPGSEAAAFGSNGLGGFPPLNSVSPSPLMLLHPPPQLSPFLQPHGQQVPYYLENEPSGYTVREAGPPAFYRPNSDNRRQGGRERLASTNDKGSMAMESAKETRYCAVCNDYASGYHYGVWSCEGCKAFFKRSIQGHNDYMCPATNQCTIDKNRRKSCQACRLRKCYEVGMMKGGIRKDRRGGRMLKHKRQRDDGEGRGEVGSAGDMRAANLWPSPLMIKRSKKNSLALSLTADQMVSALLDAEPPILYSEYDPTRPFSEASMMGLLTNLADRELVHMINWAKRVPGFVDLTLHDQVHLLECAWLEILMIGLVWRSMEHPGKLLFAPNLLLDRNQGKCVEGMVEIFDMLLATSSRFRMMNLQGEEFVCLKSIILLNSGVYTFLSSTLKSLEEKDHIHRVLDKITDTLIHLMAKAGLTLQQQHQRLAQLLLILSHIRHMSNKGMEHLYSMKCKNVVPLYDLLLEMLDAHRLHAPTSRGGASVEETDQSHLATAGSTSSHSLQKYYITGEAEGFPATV

Consider `CC1(C)[C@@H]2CC[C@]3(C2)[C@@H]1C(=O)CCC3(C)C`, for which the Potency entry in assay [1], in assay [2], in assay [3], in [4], in assay [5] and in assay [6] was “inactive” each time. Further, the Potency entry in assay [7] and in assay [8] was “inactive” throughout. In addition, the compound was called inactive in [9].

As to `c1ccc(CN(Cc2ccccc2)Cc2ccccc2)cc1`, the Potency entry in [3] is “inactive”.

Take `COc1ccc(/C=C/S(=O)(=O)NC(=O)c2ccc(C)cc2Cl)cc1`: the Potency result in assay [3] was “inactive”.

Regarding `Cc1cc(SC2=C(O)C[C@@](CCc3ccc(N)cc3)(C(C)C)OC2=O)c(C(C)(C)C)cc1CO`, the Potency result in assay [1], in assay [2], in assay [5], in assay [10], in assay [6] and in assay [7] was “inactive” in each case. The outcome in assay [9] was inactive.

With `CCN(CCCCOC(=O)c1ccc(OC)c(OC)c1)C(C)Cc1ccc(OC)cc1` (configuration not stated), the Potency result in assay [1], in assay [2], in [4], in [5], in assay [7] and in assay [8] was “inactive” in each case. For the same compound, in assay [9], the call was inactive.

For the compound `CNc1ccccc1`, the Potency entry in [1], in assay [2], in assay [5], in [10], in assay [7] and in assay [8] was “inactive” throughout.

As to `CC(C)=CCCC(C)C=O` (configuration not stated), the Potency entry in [1], in assay [2], in [4], in assay [5], in assay [7] and in assay [8] was “inactive” in each case. The call in assay [9] was inactive.

On to `CCC(C(=O)O)c1ccc(N2Cc3ccccc3C2=O)cc1` (configuration not stated), for which the Potency result in assay [1], in assay [2], in assay [5], in assay [10], in [6] and in assay [7] was “inactive” in each case. In addition, the Potency result in [8] was “inactive”.

On to `CC1(COc2ccc(CC3SC(=O)NC3=O)cc2)CCCCC1` (configuration not stated), for which the Potency result in assay [1], in assay [2], in assay [5], in assay [7] and in assay [8] was “inactive” each time. Also, in [10], the Potency was 10.6 µM (active). Moreover, in assay [9], the compound was classed as inactive.

Take `C=CC(=O)OCCCCCCCCCC`: the Potency result in assay [1], in assay [2], in assay [5], in assay [10], in [7] and in [8] was “inactive” throughout. Moreover, in [9], the compound was classed as inactive.

On to `CC1=C(C)C(=O)C(CCCCC#CCCCC#CCO)=C(C)C1=O`, for which the Potency result in assay [1], in [2] and in assay [8] was “inactive” each time. In addition, the results for the Potency in [4], in [10] and in assay [7] were 21.1 µM (active), 18.8 µM (active) and 26.6 µM (active), respectively. The result in [9] was inactive.

Consider `CC(C)CCCCCOC(=O)CS`, for which the Potency entry in assay [1], in assay [2], in assay [5], in assay [10], in [7] and in [8] was “inactive” throughout. Also, the result in [9] was inactive.

On to `OCCOc1cccc(OCCO)c1`, for which the Potency entry in [1], in assay [2], in assay [5], in assay [10] and in assay [7] was “inactive” in each case.

`CCc1ccc2c(c1)C(=O)c1ccccc1C2=O`: the Potency was 6.86 µM (active) in assay [1] and 2.43 µM (active) in assay [8]. The Potency entry in assay [2], in assay [5], in [10] and in assay [7] was “inactive” throughout. Further, in assay [9], the outcome was inactive.

Take `CC[C@H](NC(C)C)[C@H](O)c1ccc(O)c2[nH]c(=O)ccc12`: the Potency result in [1], in assay [2], in assay [5], in [10], in assay [6] and in assay [7] was “inactive” in each case. Also, the Potency result in assay [8] was “inactive”.

Consider `CCCCCCCCCCCCN1CCOCC1`, for which the Potency entry in [1], in assay [2], in assay [4], in assay [5], in assay [7] and in [8] was “inactive” throughout. The compound was classed as inactive in [9].

As to `c1ccc(-c2ccc(-c3ccccc3)cc2)cc1`, in assay [1], the activity change was 4.66% [at 18.9 µM, active compounds read high]. Further, the activity change, negative = inhibition in [2] is 32.6% [at 19 µM]. The values for the activity change, negative = cytotoxicity in [5], in assay [10] and in [7] were -0.211% [at 19 µM], 0.175% [at 19 µM] and -1.89% [at 19 µM], respectively. For the same compound, the Potency in [8] is 0.629 µM (active).

As for `CC(C)CC(C)(C)C`, the Potency result in assay [1], in [2], in assay [5] and in assay [8] was “inactive” throughout. Moreover, the results for the Potency in assay [10] and in assay [7] were 35.7 µM (active) and 31.8 µM (active), respectively. Moreover, the compound was called inactive in assay [9].

With `O=C(O)c1ccc2c(c1)nc(C(=O)NC1CCN(C3CC3)CC1)n2Cc1cc(-c2ccc(Cl)s2)on1`, in [1], the activity change was -5.1% [at 18.9 µM, active compounds read high]. Further, in [2], the activity change, negative = inhibition was -2.6% [at 19 µM]. Further, the activity, negative = inhibition in assay [4] is 18.6% [at 19 µM]. In assay [5], the activity change, negative = cytotoxicity was 2.61% [at 19 µM]. In addition, the activation in [8] is 1.43% [at 19 µM].

For the compound `O=C(OCCCCCOC(=O)c1ccccc1)c1ccccc1`, the Potency result in [1], in assay [2], in [5], in assay [10], in assay [7] and in [8] was “inactive” in each case. Further, in [9], the compound was classed as inactive.

Consider `CC(CC(C#N)(c1ccccc1)C(C)C)N(C)C` (configuration not stated), for which the Potency result in assay [1], in assay [2], in assay [5], in assay [10], in [6] and in assay [7] was “inactive” each time. Further, the Potency entry in assay [8] is “inactive”. Further, in [9], the outcome was inactive.

In the case of `C[C@H](N)C(=O)N[C@@H](C)C(=O)NC1[C@H]2CN(c3nc4c(cc3F)c(=O)c(C(=O)O)cn4-c3ccc(F)cc3F)C[C@@H]12` (some centres not stated), the Potency entry in [1], in assay [2], in assay [5], in assay [10], in [6] and in assay [8] was “inactive” each time.

Take `Nc1ccccc1Nc1ccccc1`: the Potency entry in [1], in [5], in assay [10] and in assay [7] was “inactive” each time. In assay [2], the Potency was 2.74 µM (active).

Regarding `CC(=O)Oc1cccc2c1C(=O)c1c(OC(C)=O)cc(C(=O)O)cc1C2=O`, the Potency entry in assay [1], in assay [2], in [10], in assay [6] and in assay [7] was “inactive” each time. The Potency in assay [5] is 26.6 µM (active). The result in assay [9] was inactive.

With `COc1ccnc2c1CCCCC2S(=O)c1nc2ccccc2[nH]1` (configuration not stated), the Potency entry in assay [1], in assay [2], in assay [4], in assay [5] and in [8] was “inactive” throughout. In addition, in assay [9], the call was inactive.

On to `O=[N+]([O-])c1cccc(I)c1`, for which the Potency result in assay [1], in assay [2], in [5], in assay [10], in assay [7] and in [8] was “inactive” each time. In addition, in assay [9], the compound was called inactive.

With `CCCC(=O)OCCC(C)C`, the Potency entry in [1], in assay [2], in assay [5], in [10], in assay [6] and in assay [7] was “inactive” throughout. For the same compound, the Potency result in assay [8] was “inactive”. Also, in assay [9], the compound was called inactive.

Regarding `CS(C)=O`, the Potency result in [1], in [5], in assay [10] and in [7] was “inactive” throughout. The Potency in [2] is 68.6 µM (active).

As for `O=C(O)c1cccc(C(=O)O)c1C(=O)O`, the Potency result in [1], in assay [2], in [5], in [6] and in assay [8] was “inactive” each time. In addition, the Potency in assay [10] was 13.8 µM (active).

`O=C(Cl)c1ccc(F)c(Cl)c1`: the Potency result in [1], in assay [2], in assay [5], in [10] and in assay [7] was “inactive” each time. The Potency in assay [8] was 0.864 µM (active). The call in [9] was inactive.

Consider `O=C(C1CCCCC1)N1CC(=O)N2CCCc3ccccc3C2C1` (configuration not stated), for which the Potency entry in [1], in assay [2], in assay [5], in assay [10], in assay [6] and in assay [7] was “inactive” each time. The Potency result in [8] is “inactive”. For the same compound, the compound was classed as inactive in assay [9].

Regarding `Cc1c(Nc2ncccc2C(=O)O)cccc1C(F)(F)F`, the Potency result in assay [1], in assay [2] and in [5] was “inactive” each time. Moreover, the Potency in assay [10] is 8.41 µM (active).

Turning to `CC(C)C/C=C(\C=O)c1ccccc1`, the Potency result in [1], in assay [2], in assay [5], in assay [10], in [7] and in assay [8] was “inactive” throughout.

Values taken from PubChem BioAssay (Tox21).
